# PMP22 txn prim: PMP22 gene transcription modulation; S16 Pmp22-F2sN Schwann cells, FLuc/NLuc coincidence luminescence, 24 h; Potency, µM (titrated, usually from 57.5 µM), for inactives: at the top dose activity change, negative = inhibition, most hits filed as inhibitors; 43,000 tested, 2% active; AID 1508649; active = clear falling dose curves in both reporters; inconclusive = both reporters move, but less clearly or upward; inactive = either reporter flat; the % is the NLuc reporter signal; note: potency is the fitted concentration of half-maximal effect; % is set by controls: 0 for no effect and ±100 for the full control effect
#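 Schwann cells carrying the coincidence reporter were exposed to library compounds for 24 h at 37C, then lysed and read for FLuc and, after quenching, NLuc luminescence on a CCD imager.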
# OvCa metastasis: inhibitors of ovarian cancer cell adhesion and invasion in omental model | Potency, µM (highest dose often 45.8 µM), for inactives: at the top dose activity change, negative = inhibition, hits mostly inhibitors | SKOV3ip1-GFP adhesion/invasion on 3D omental model, fluorescence | 46,000 tested, 0.1% active | AID 1963576;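 note: potency is the fitted concentration of half-maximal effect; plate controls were DMSO wells for no effect and tomatine positive control wells for full effect; nearly all actives have a fitted effect of over 65% in size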
#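 qHTS, 4-pt dose (0.36-46 umol/L); SKOV3ip1-GFP, 1,200 cells/well, no FBS; primary omental fibroblast/mesothelial co-culture 48 h pre-grown; 2 h RT + 16 h 37 C; PBS wash, 4% PFA; GFP count 488/509 nm.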
# pS6 MEF inh: inhibitors of mTORC1 signaling in Tsc2-/- p53-/- MEF cells; Tsc2-/- p53-/- MEF, phospho-rpS6 immunofluorescence/PI, 24 h; Potency, µM (highest dose often 38.3 µM), without a hit: top-dose activity change, negative = inhibition, actives largely listed as inhibitors; 44,000 tested, 0.78% active; AID 493208;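 note: potency is the fitted concentration of half-maximal effect; plate controls were DMSO for no effect and rapamycin for full effect; nearly all actives have a fitted effect of over 50% in size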
#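 Compounds act on Tsc2-/-, p53-/- fibroblasts carrying an empty vector for 24 h before fixation and dual staining for phospho-S6 and DNA (propidium iodide). Values are percentages of cells above a rapamycin-defined pS6/PI threshold.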
# p53null 32C kill: selectivity test: cytotoxicity in p53 null cells, permissive temperature | H1299-neo p53 null cells, ATP luminescence, 24 h, 32C | AID 903 | Potency, µM (doses to about 46.1 µM), for the others: top-dose activity change, negative = cytotoxicity, usual class: cytotoxic | 55,000 tested, 0.62% active;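 note: potency is the fitted concentration of half-maximal effect; 0% = DMSO only and -100% = full killing by 100 µM tamoxifen; nearly all actives have a fitted effect of over 55% in size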
#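 ATP-content luminescence in p53-null H1299-neo cells after 24 h compound exposure (up to 46 uM) at 32C permissive temperature; 0% and 100% killing set by DMSO and 100 uM tamoxifen; Hill-equation AC50.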
# S16 viability: cytotoxicity in S16 Pmp22-F2sN Schwann cells. 43,000 tested, 0.48% active. Potency, µM (highest dose often 57.5 µM), for inactives: at the highest dose activity change, negative = cytotoxicity, hits mostly cytotoxic. S16 Pmp22-F2sN Schwann cells (luciferase reporters placed in the Pmp22 gene) viability, CellTiter-Glo, 24 h; note: potency is the fitted concentration of half-maximal effect; % is set by controls: 0 for no effect and ±100 for the full control effect; nearly all actives have a fitted effect of over 65% in size
#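 Seed 500-1,000 S16 Pmp22-F2sN cells per well in phenol-red-free DMEM with 10% heat-inactivated FBS; pin-add 23 nL compound; incubate 24 h at 37C; add CellTiter-Glo, wait 15 min protected from light; read luminescence.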
# p53null 39C kill: selectivity test: cytotoxicity in p53 null cells, nonpermissive temperature; H1299 p53-null (neo) cells, 39C, ATPlite viability, 24 h; Potency, µM (titrated, usually from 46.1 µM), without a hit: top-dose activity, negative = cell killing, actives largely listed as cytotoxic; 55,000 tested, 0.97% active;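 note: potency is the fitted concentration of half-maximal effect; 0% = DMSO only and -100% = full killing by 100 µM tamoxifen; nearly all actives have a fitted effect of over 50% in size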
#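 Luminescent ATP signal reported cell survival after H1299 lines (neo, p53 null; or p53 A138V) received up to 46 uM compound and 24 hr incubation at 39C.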
# NLuc saturating: NanoLuc enzyme inhibition artifact for PMP22 screen; shares compounds with PMP22 txn prim; Potency, µM (doses to about 57.5 µM), for the others: top-dose activity change, negative = inhibition, actives largely listed as inhibitors; AID 1508638; Secreted NLuc enzyme (filtered S16 cell medium), Nano-Glo luminescence; 690 tested, 4% active; note: potency is the fitted concentration of half-maximal effect; % is set by controls: 0 for no effect and ±100 for the full control effect
# NLuc Km ctr: inhibits NanoLuc under Km conditions, PMP22 counter-screen | 690 tested, 5% active | AID 1508639 | shares compounds with PMP22 txn prim | Potency, µM (doses to about 57.5 µM), for the others: at the top dose activity change, negative = inhibition, actives largely listed as inhibitors | secreted NLuc enzyme, coelenterazine luminescence, Km conditions; note: potency is the fitted concentration of half-maximal effect; % is set by controls: 0 for no effect and ±100 for the full control effect
# FLuc counter: counter-screen for PMP22 expression modulators: firefly luciferase inhibition. 690 tested, under 10 active. AID 1508640. shares compounds with PMP22 txn prim. purified P. pyralis FLuc, luminescence, 10 min. Potency, µM (doses to about 57.5 µM), without a hit: at the top dose activity, negative = inhibition, hits mostly inhibitors; note: % of control where 0% means no effect
# Target sequence (P08659 whole entry, looked up): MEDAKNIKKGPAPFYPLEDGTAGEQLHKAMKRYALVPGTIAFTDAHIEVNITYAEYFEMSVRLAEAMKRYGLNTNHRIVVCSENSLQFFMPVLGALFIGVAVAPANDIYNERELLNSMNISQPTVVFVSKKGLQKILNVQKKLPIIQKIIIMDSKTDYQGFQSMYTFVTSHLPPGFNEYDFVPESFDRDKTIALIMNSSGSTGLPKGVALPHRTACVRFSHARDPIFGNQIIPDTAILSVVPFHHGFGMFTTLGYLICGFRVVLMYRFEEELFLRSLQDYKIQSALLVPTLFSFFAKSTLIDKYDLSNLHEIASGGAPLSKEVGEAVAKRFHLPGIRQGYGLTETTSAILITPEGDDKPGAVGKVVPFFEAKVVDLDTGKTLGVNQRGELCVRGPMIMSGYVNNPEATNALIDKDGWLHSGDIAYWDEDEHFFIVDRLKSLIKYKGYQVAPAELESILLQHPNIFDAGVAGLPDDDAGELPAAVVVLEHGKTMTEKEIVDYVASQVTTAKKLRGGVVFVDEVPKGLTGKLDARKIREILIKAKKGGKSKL
# S16 viab conf: S16 Schwann cell cytotoxicity, confirmatory | shares compounds with PMP22 txn prim | S16 Schwann cells viability, CellTiter-Glo ATP luminescence, 24 h | Potency, µM (doses to about 57.5 µM), for inactives: at the highest dose activity change, negative = viability loss, hits mostly cytotoxic | 690 tested, 7% active | AID 1508641; note: potency is the fitted concentration of half-maximal effect; % is set by controls: 0 for no effect and ±100 for the full control effect
# PMP22 txn conf: PMP22 transcription modulation, confirmatory; shares compounds with PMP22 txn prim; S16 Schwann cells Pmp22-F2sN, dual luciferase, 24 h; Potency, µM (doses to about 57.5 µM), for the others: at the top dose activity change, negative = inhibition, most hits filed as inhibitors; 690 tested, 22% active; AID 1508646; active = clear falling dose curves in both reporters; inconclusive = both reporters move, but less clearly or upward; inactive = either reporter flat; the % is the FLuc reporter signal; note: potency is the fitted concentration of half-maximal effect
# PMP22 HiBiT cnf: rat PMP22 protein level modulation, confirmatory. shares compounds with PMP22 txn prim. S16 Schwann cells Pmp22-HiBiT, luminescence, 48 h. Potency, µM (series often up to 27.9 µM), for the others: top-dose activity change, negative = inhibition, hits mostly inhibitors. 95 tested, under 10 active
# Target sequence (P25094 whole entry, looked up): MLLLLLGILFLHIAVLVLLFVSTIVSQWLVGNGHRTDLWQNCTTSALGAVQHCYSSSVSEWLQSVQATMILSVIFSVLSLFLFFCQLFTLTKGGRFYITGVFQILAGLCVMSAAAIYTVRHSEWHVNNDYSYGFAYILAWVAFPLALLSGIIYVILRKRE
# Active calls of the source: *; i = inactive; ? = inconclusive; . = no result given; [ ] = another dose, or the depositor's remark. A selection: hits, their analogues and other compounds. The true share with any hit is near 3.1%. Unless noted, calls come from the whole dose curve; as a rule, active = well fitted curve in the direction sought with a large enough effect; inconclusive = small, poorly fitted or top-dose-only effect, or another doubt; inactive = no such curve, though single readings can be large; an effect the other way counts as inactive or inconclusive.
SMILES,PMP22 txn prim,OvCa metastasis,pS6 MEF inh,p53null 32C kill,S16 viability,p53null 39C kill,NLuc saturating,NLuc Km ctr,FLuc counter,S16 viab conf,PMP22 txn conf,others
Cc1ccc(NS(=O)(=O)c2cc(Br)cc3c2N(C(=O)C2CC2)CC3)cc1C,8.9µM*,i,-13%,20%,?,-8%,?,-7%,-1%,?,?,
Cc1cccc(NC(=O)Cn2c(=O)oc3cc(S(=O)(=O)NCc4ccccc4)ccc32)c1,11µM*,3%,0%,?,-10%,-7%,-2%,-18%,5%,-3%,-16%,
COc1ccc2cc(CNc3ccc(C)cc3)c(=O)n(CC(=O)Nc3ccc(C)cc3Cl)c2c1,?,37%,-5%,1%,-1%,-11%,.,.,.,.,.,
COc1ccc(Br)cc1CC1C(=O)Nc2ccccc21 (stereo unspecified),14µM*,-20%,-27%,4%,-19%,9%,?,?,-15%,-18%,?,PMP22 HiBiT cnf=23%
CCc1ccc(NC(=O)Cn2c(=O)n(-c3ccc(OC)cc3)c(=O)c3ccc(C(=O)NCc4ccc(C)cc4)cc32)cc1,13µM*,1%,?,?,-8%,?,-2%,6%,-1%,?,12µM*,PMP22 HiBiT cnf=?
CNC(=O)C1CCN(Cc2cc3ccccc3n2Cc2ccccc2C)CC1,?,-3%,-13%,1%,-23%,5%,.,.,.,.,.,
CCN(CC)c1ccc(NC(=O)CCCN2C(=O)C(c3ccccc3)Oc3cccnc32)c(C)c1 (stereo unspecified),15µM*,8%,-14%,-4%,8%,8%,-10%,?,-9%,-17%,?,
CCN(CC)CCOc1ccc(Nc2ncc3cc(-c4c(Cl)cccc4Cl)c(=O)n(C)c3n2)cc1,.,-25%,.,.,.,.,.,.,.,.,.,
CC(C)c1noc(N2CCC(COc3ccc(-c4ccc(S(C)(=O)=O)cc4)nc3)CC2)n1,.,-12%,.,.,.,.,.,.,.,.,.,
Oc1ccc(C=Cc2cc(O)cc(O)c2)cc1,.,2%,.,.,.,.,.,.,.,.,.,
O=C(NCc1ccccc1Cl)c1ccc(Nc2nc3ccccc3n3nnnc23)cc1,18µM*,-8%,-7%,-18%,-18%,4%,-5%,-2%,2%,-22%,?,
CCN1CCOC(=O)C1CC(=O)Nc1cc(Cl)ccc1OC (stereo unspecified),19µM*,i,?,.,?,.,-8%,0%,4%,7%,?,
CCc1ccc(S(=O)(=O)c2cn(Cc3ccc(OC)cc3)c3cc(OC)c(OC)cc3c2=O)cc1,-23%,9%,1%,18%,-17%,-12%,.,.,.,.,.,
CNC(=O)c1ccc(N2C(=S)N(c3ccc(C#N)c(C(F)(F)F)c3)C(=O)C2(C)C)cc1F,.,11%,.,.,.,.,.,.,.,.,.,
Cc1ccc(F)c(NC(=O)Nc2ccc(-c3cccc4[nH]nc(N)c34)cc2)c1,.,7%,.,.,.,.,.,.,.,.,.,
O=C(CCCCCCC(=O)Nc1ccc([C@H]2O[C@@H](CSc3nc(-c4ccccc4)c(-c4ccccc4)o3)C[C@@H](c3ccc(CO)cc3)O2)cc1)NO,.,-15%,.,.,.,.,.,.,.,.,.,
COc1cc(C2C(C(=O)OC(C)C)=C(C)N=C3SCCC(=O)N32)ccc1OCc1ccccc1 (stereo unspecified),20µM*,-18%,2%,3%,-15%,7%,-5%,7%,-8%,?,-25%,
CCCCN(CC)CCCNC(=O)c1cc2c(=O)oc3ccc(C)cc3c2s1,?,i,-2%,3%,6%,10%,.,.,.,.,.,
O=C(CSc1nnc2[nH]c(=O)cc(-c3ccccc3)n12)Nc1ccccc1C(F)(F)F,5%,-7%,0%,?,1%,?,.,.,.,.,.,
O=C1NC(=O)C(c2cnc3ccccn23)=C1c1cn2c3c(cccc13)CN(C(=O)N1CCOCC1)CC2,.,-12%,.,.,.,.,.,.,.,.,.,
CCOC(=O)c1oc2c(c1C)-c1nn(Cc3ccc(Cl)cc3)cc1CC2,?,i,-9%,25%,-9%,21%,?,?,3%,-17%,-6%,
O=C(Nc1cccc(Br)c1)c1cc(-c2ccc3c(c2)OCCO3)on1,-11%,-7%,-3%,?,5%,?,.,.,.,.,.,
CCOc1ccc(C(=O)N2CCc3cc(OC)c(OC)cc3C2COc2ccc3c(C)cc(=O)oc3c2)cc1OCC (stereo unspecified),13µM*,-2%,-2%,12%,-2%,0%,-7%,5%,5%,1%,-34%,
CCc1ccc(NC(=O)CC2C(=O)OCCN2CC)cc1 (stereo unspecified),15µM*,i,?,.,?,.,-17%,-17%,-19%,-27%,?,
